Shiga inhibitor: blocks Shiga toxin action in Vero cells. Vero cells, Shiga toxin protein synthesis inhibition reporter. inhibition, % at 38.7 µM. 9.2% of 290,000 active. AID 2315; in the data active = inhibition mostly above about 28%, no sharp cut-off; inactive = mostly below about 43%; note: 0% is about no effect
AMA1 RON2 block: disrupts binding of P. falciparum AMA1 to RON2. 0.2% of 360,000 active. AlphaScreen AMA1-biotinylated RON2 peptide binding. Potency, µM (doses to about 58.2 µM), inactives show top-dose activity change, negative = inhibition, usual class: inhibitors;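 note: potency is the fitted concentration of half-maximal effect; 0% = vehicle wells and -100% = peptide control; nearly all actives have a fitted effect of over 45% in size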
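AMA1 (3D7) with his tag at 25 nM final met compounds first, then biotinylated RON2 peptide at 25 nM; detection used donor plus acceptor beads, 10 µg/mL apiece, read by AlphaScreen after 30 min at room temperature.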
Pf growth 48h: P. falciparum growth inhibition at 48 hours (one generation); P. falciparum luciferase growth in erythrocytes, 48 h; Potency, µM (titrated, usually from 28.7 µM), for the others: at the highest dose activity change, negative = inhibition, most hits filed as inhibitors; 5.9% of 310,000 active; AID 504832; note: potency is the fitted concentration of half-maximal effect; % is set by controls: 0 for no effect and ±100 for the full control effect
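Luciferase-expressing parasites in RBCs, 2% Hct / 0.1% parasitemia final; RPMI 1640 + 0.5% Albumax; 37 C, 5% CO2, one generation; luminescence read-out, lower signal = inhibition.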
HCV inhibitor: blocks hepatitis C virus; Potency, µM (titrated, usually from 41.8 µM), for the others: at the top dose activity change, negative = inhibition, most hits filed as inhibitors; 3.4% of 340,000 active; Huh7.5.1 HCVcc-Cre infection, luciferase reporter, 44 h; note: potency is the fitted concentration of half-maximal effect; % is set by controls: 0 for no effect and ±100 for the full control effect
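A cell-based infection assay in which seeded cells (1,000 per well) receive test compound after 4 h, are inoculated with HCVcc-Cre at approximately 0.5 moi, and are incubated 44 h before luminescence detection.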
Cycloheximide cs: affects cycloheximide protein synthesis inhibition readout, counter-screen. max response, %. AID 2314. 12% of 300,000 active. cell reporter, cycloheximide protein synthesis inhibition counterscreen; in the data active = max response mostly above about 13%, no sharp cut-off; inactive = mostly below about 14%; note: read at 38.3 µM for the half of the compounds with a filed dose; 0% is about no effect
Pf growth 96h: P. falciparum growth inhibition at 96 hours | P. falciparum luciferase reporter growth, 96 h | Potency, µM (highest dose often 28.7 µM), inactives show at the top dose activity change, negative = inhibition, actives largely listed as inhibitors | 6.9% of 320,000 active; note: potency is the fitted concentration of half-maximal effect; % is set by controls: 0 for no effect and ±100 for the full control effect
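Two parasite generations (96 h, 37 C, 5% CO2) of compound exposure in infected erythrocytes (0.05% parasitemia, 2% hematocrit). Luciferase-reporter P. falciparum; decreased luminescence indicates inhibited growth, aimed at apicoplast-acting delayed death.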
* marks the source's active call; other numbers are inactive results; i = inactive; ? = inconclusive; nt = no result given; [ ] = remark or other dose. An excerpt weighted towards active compounds, which were near 21% of everything screened. Unless noted, calls come from the whole dose curve; as a rule, active = well fitted curve in the direction sought with a large enough effect; inconclusive = small, poorly fitted or top-dose-only effect, or another doubt; inactive = no such curve, though single readings can be large; an effect the other way counts as inactive or inconclusive.

SMILES	Shiga inhibitor	AMA1 RON2 block	Pf growth 48h	HCV inhibitor	Cycloheximide cs	Pf growth 96h
COc1ccc(N2CCN(C(=O)/C=C/[C@H]3O[C@@H](n4ccc(=O)[nH]c4=O)[C@H](O)[C@@H]3O)CC2)cc1	nt	10%	nt	nt	nt	nt
COc1cccc(CNC(=O)COc2cc3c(c4oc(=O)cc(C)c24)CCC(C)(C)O3)c1	-1	-15%	9.3µM*	1.4µM*	-2	13µM*
CC(=NNC(=S)N1CCN(c2ccccn2)CC1)c1ccccn1	nt	14%	nt	?	nt	nt
Cc1ccc2[nH]c(=O)c(C(c3nnnn3CC3CCCO3)N3CCc4ccccc4C3)cc2c1 (stereo not drawn)	-14	4%	-13%	6%	9	14%
COc1ccccc1CNC(=O)c1oc2ccc(S(=O)(=O)N3CCCC3)cc2c1C	12	-11%	2.9µM*	?	9	209%
O=C(C(=O)N1CCN(c2ccccc2)CC1)c1ccccc1	nt	-4%	nt	nt	nt	nt
COc1ccc(C2=NOC(CNC(N)=S)C2)cc1 (stereo not drawn)	57*	-4%	i	-3%	36*	2.6µM*
COc1ccc2sc(N(CCN(C)C)C(=O)c3ccc4ccccc4c3)nc2c1	21	9%	8%	-18%	21*	97%
COc1ccc(-c2cc(C(=O)NCc3cccc(C(F)(F)F)c3)[nH]n2)c(C)c1	nt	3%	nt	nt	nt	nt
CCCCN(CC)CCCNC(=O)C1CCN(c2ncnc3c2sc2cccc(F)c23)CC1	56	3%	?	?	0	?
Cc1ccc(-c2noc(CNS(=O)(=O)c3ccccc3)n2)cc1	39*	0%	31%	13%	43*	187%
Cc1ccc(C(=O)OCC(=O)Nc2nc(-c3ccccc3)cs2)cc1NC(=O)c1ccco1	28	28%	30%	11µM*	14	-2%
CC1CC=CC2C1C(=O)N(Cc1ccccc1)C2c1ccc(-c2ccoc2)cc1F (stereo not drawn)	-5	nt	nt	nt	8	nt
Cc1cc(C(=O)CN2C(=O)NC3(CCCCC3C)C2=O)c(C)n1Cc1cccs1 (stereo not drawn)	75*	-12%	18%	?	101*	-28%
O=C(N/N=C/c1ccc(OCC(=O)N2CCCC2)cc1)C(=O)NC1CC1	-5	-2%	15%	5%	-2	3%
CC(=O)N1CC[C@H]2CC(=O)CC[C@@]21C	i	nt	nt	nt	3	nt
O=C(Nc1ccc(F)cc1)N(Cc1ccco1)Cc1cc2cc3c(cc2[nH]c1=O)OCO3	-13	-5%	10µM*	-25%	-1	?
CCOc1nc(-c2ccc(C)cc2)ccc1-c1noc(-c2cccnc2)n1	-4	nt	8%	-5%	-2	7%
COc1ccc(NC(=O)C2CCN(C(=O)c3cccs3)CC2)cc1	-12	-21%	-4%	3%	1	nt
O=C(O)CCc1ccc(-c2ccc(Br)cc2)o1	39*	32%	11%	13%	9	-2%
Cc1ccc(Nc2nc(Nc3ccc(C)cc3)nc(SC3=NCCS3)n2)cc1	48	-3%	nt	?	10	13µM*
CCCCC(=O)NC(c1ccc(OC)c(OC)c1)c1c(O)ccc2ccccc12 (stereo not drawn)	-20	-10%	?	-13%	-1	12µM*
COCCNC(=O)c1cccc(OC2CCN(Cc3ccc(OC(F)F)cc3)CC2)c1	0	-8%	-3%	7.1µM*	-1	0%
O=C(NCCN1CCN(c2ccccc2)CC1)Nc1cccc(Br)c1	-2	-20%	?	14µM*	7	?
N#CC1(NC(=O)CSc2nnc(-c3ccccc3F)o2)CCCCC1	nt	0%	-12%	?	nt	-17%
SMILES	Shiga inhibitor	AMA1 RON2 block	Pf growth 48h	HCV inhibitor	Cycloheximide cs	Pf growth 96h
O=C(Cc1ccccc1)Nc1ccc(NC(=O)C2CC2)nc1	23	0%	15%	17%	-2	66%
C[C@]12c3[nH]c4ccccc4c3CCN1C(=O)C(CC(=O)NCCCn1ccnc1)C[C@@H]2C(=O)N1CCOCC1 (stereo partly drawn)	nt	-12%	nt	13%	nt	nt
Nc1nc(SCC(=O)c2ccc(Oc3ccccc3)cc2)n[nH]1	37	30%	15%	6%	29*	0%
Cc1nc(SC(C(=O)c2ccccc2)c2ccccc2)nc2ccccc12 (stereo not drawn)	-3	9%	?	-12%	1	?
COc1ccc(C(=O)NC(C)c2ccncc2)cc1S(=O)(=O)N(C)Cc1ccccc1 (stereo not drawn)	nt	-12%	?	0%	nt	?
O=C(CC(=O)c1ccccc1)Nc1cccnc1	11	-8%	13%	27%	24*	11%
COc1ccc(C(=O)N2CCN(c3nc4ccccc4o3)CC2)cc1OC	-4	-2%	nt	11µM*	1	-12%
COc1ccc(CC(=O)NNC(=O)c2cccs2)cc1	5	11%	31%	-2%	6	2.9µM*
N#Cc1c(N)nc2c(c1-c1ccc3c(c1)OCO3)CCc1ccccc1-2	15	38%[11.6 µM]	4.1µM*	13µM*	0	-12%
COc1cc(S(=O)(=O)NCCOC23CC4CC(CC(C4)C2)C3)c(OC)cc1Cl	9	-20%	?	?	1	105%
CCOc1ccc(N=C2Sc3nc4ccc(C)cc4cc3CN2CCOC)cc1	34	-6%	?	?	2	-12%
O=C(N/N=C\c1ccccc1)c1ccccc1-n1cccc1	4	-4%	?	14%	26	?
O=C(NC1CCSc2ccccc21)c1cccc([N+](=O)[O-])c1 (stereo not drawn)	48*	0%	1.5µM*	2%	23	2.3µM*
O=S(=O)(c1ccc(N2CCCC2)cc1)C(F)(F)F	72*	4%	21%	?	28*	nt
CC1CC1C(=O)OCC(=O)N(C)c1c(N)n(Cc2ccccc2)c(=O)[nH]c1=O (stereo not drawn)	nt	21%	41%	-4%	nt	-7%
NS(=O)(=O)c1ccc(CCNc2ccnc3cc(Cl)ccc23)cc1	-13	12%	12µM*	?	32*	10%
O=C(CN1C(=O)COc2ccccc21)N(Cc1cccnc1)Cc1cccc(F)c1	-5	15%	?	-3%	-3	-4%
Cc1c(Cl)ccc(S(=O)(=O)NCCN2CCOCC2)c1Cl	11	0%	0.13µM*	-25%	0	-3%
O=C(CNC(=O)c1ccccc1F)NCc1ccncc1	nt	?	nt	26%	nt	nt
COc1ccc(OC)c(S(=O)(=O)Nc2cccc3ccc(O)cc23)c1	nt	-9%	nt	0%	nt	nt
O=C(Nc1nc(-c2ccccc2)cs1)c1ccc(=O)[nH]c1	67*	4%	28%	?	24*	61%
Clc1ccccc1Cn1nnc2ccccc21	-4	5%	-15%	1%	-3	25%
CCC(=O)Nc1sccc1C(=O)OC	-7	-4%	13%	1%	6	nt
Cc1ccc(NC(=O)COc2ncnc3cc([N+](=O)[O-])ccc23)cc1S(=O)(=O)N1CCOCC1	-9	-10%	-26%	-26%	-3	-19%

Screens from PubChem.
